Experimental findings from PubChem BioAssay (NCATS) are described below.

The structures appear in SMILES notation. Results filed as inconclusive are left out. Unmarked numbers belong to inactive results. Calls come from the whole dose curve; as a rule, active = well fitted inhibition curve with a large enough effect; inconclusive = small, poorly fitted or top-dose-only effect; inactive = flat fitted curve, though single readings scatter.

Luciferin 4-monooxygenase (Photinus pyralis), sequence (P08659 whole entry, looked up): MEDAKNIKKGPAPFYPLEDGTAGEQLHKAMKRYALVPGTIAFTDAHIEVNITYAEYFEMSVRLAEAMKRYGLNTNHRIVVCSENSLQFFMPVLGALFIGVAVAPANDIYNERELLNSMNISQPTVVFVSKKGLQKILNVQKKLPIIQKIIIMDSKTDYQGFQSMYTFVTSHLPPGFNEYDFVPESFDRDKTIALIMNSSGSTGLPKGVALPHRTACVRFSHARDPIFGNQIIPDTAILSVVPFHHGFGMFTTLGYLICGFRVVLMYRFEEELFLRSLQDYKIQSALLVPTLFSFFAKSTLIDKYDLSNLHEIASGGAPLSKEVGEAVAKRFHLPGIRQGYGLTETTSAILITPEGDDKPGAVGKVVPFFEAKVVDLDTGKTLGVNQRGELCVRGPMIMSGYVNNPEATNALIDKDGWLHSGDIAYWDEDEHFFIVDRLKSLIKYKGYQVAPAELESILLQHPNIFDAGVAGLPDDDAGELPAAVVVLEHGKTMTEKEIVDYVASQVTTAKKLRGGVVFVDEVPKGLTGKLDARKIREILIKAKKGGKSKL

For this test, the target named is Luciferin 4-monooxygenase (Photinus pyralis) (UniProt P08659). Nature of the test: Biochemical firefly luciferase enzyme assay for NPC (AID 624030).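 Note: purified P. pyralis luciferase at 10 nM with luciferin and ATP substrate; 0% = DMSO and -100% = full luciferase inhibition by PTC124 control; nearly all actives have a fitted effect of over 70% in size.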 The conditions noted are these: purified P. pyralis luciferase, luminescence, 5 min; series mostly up to 58.6 µM; activity change, negative = inhibition: at the top concentration. The procedure, abridged:
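Direct inhibition of firefly luciferase enzyme (10 nM final, 50 mM Tris Acetate) assessed by luminescence within 5 minutes. Percent activity scaled between DMSO and PTC124 positive control, with concentration-effect curves classified by fit quality and response.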
On to `CCCN(CC)[C@@H](CC)C(=O)Nc1c(C)cccc1C`, for which the “activity change, negative = inhibition” value is -2.8%.

As for `CSCC[C@H](NC(=O)[C@@H](Cc1ccc(O[S+](=O)([O-])O)cc1)NC(=O)[C@H](N)CC(=O)O)C(=O)NCC(=O)N[C@@H](Cc1c[nH]c2ccccc12)C(=O)N[C@H](CCSC)C(=O)N[C@H](CC(=O)O)C(=O)N[C@@H](Cc1ccccc1)C(N)=O`, the “activity change, negative = inhibition” value was -9.06%.

For the compound `CCN1CCC[C@@H]1CNC(=O)c1cc(S(=O)(=O)CC)ccc1OC`, the “activity change, negative = inhibition” value was -2.47%.

For `O=S(=O)(O)OCC1OC(OC2(COS(=O)(=O)O)OC(COS(=O)(=O)O)C(OS(=O)(=O)O)C2OS(=O)(=O)O)C(OS(=O)(=O)O)C(OS(=O)(=O)O)C1OS(=O)(=O)O` (centres undefined), the “activity change, negative = inhibition” value is -11.9%.

Regarding `CCO[C@@H](Cc1ccc(OCCc2ccc(OS(C)(=O)=O)cc2)cc1)C(=O)O`, the “activity change, negative = inhibition” value was -17.8%.

Take `CC12C=CC(=O)C=C1CCC1C2C(O)CC2(C)C1CCC2(O)C(=O)COC(=O)CCC(=O)O` (centres undefined): the “activity change, negative = inhibition” value was -0.0354%.

As for `CC1(C)SC2C(NC(=O)C(c3ccccc3)S(=O)(=O)O)C(=O)N2C1C(=O)O` (centres undefined), the “activity change, negative = inhibition” value is -6.08%.

With `CO/N=C1\C[C@]2(C[C@@H]3C[C@H](C/C=C(/C)C[C@@H](C)/C=C\C=C4\CO[C@@H]5[C@@H](O)C(C)=C[C@@H](C(=O)O3)[C@]45O)O2)O[C@@H](/C(C)=C/C(C)C)[C@H]1C`, the “activity change, negative = inhibition” value was -2.95%.

Turning to `CN[C@H](CC(C)C)C(=O)N[C@H]1C(=O)N[C@@H](CC(N)=O)C(=O)N[C@H]2C(=O)N[C@H]3C(=O)N[C@H](C(=O)N[C@H](C(=O)O)c4cc(O)cc(O)c4-c4cc3ccc4O)[C@H](O)c3ccc(c(Cl)c3)Oc3cc2cc(c3O[C@@H]2OC(CO)[C@@H](O)[C@H](O)[C@H]2O[C@H]2C[C@](C)(N)[C@H](O)[C@H](C)O2)Oc2ccc(cc2Cl)[C@H]1O` (some centres undefined), the “activity change, negative = inhibition” value was -5.7%.
